Assay results as given in paper PMC5540273 (PLoS ONE, 2017).

Each molecule was assayed on CAMK1. Conditions: concentration: 1 μM, replicates: in singlicate; n = 1.
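Note: KINOMEscan kinase panel screen.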

Structure (SMILES) | %Inh [%]
COc1cc2ncn(-c3cc(OCc4ccncc4Br)c(C(N)=O)s3)c2cc1OC [GW854278] | 0
Cc1cc(Nc2nc(-c3cccc(C)n3)nc3ccccc23)ccn1 [GW872411] | 0
Cc1nnc(-c2ccc(C)c(-c3ccc(C(=O)O)cc3)c2)o1 [GW608005] | 2
COc1cc(Nc2ccnc3ccc(C(F)(F)F)cc23)cc(OC)c1OC [GW577382] | 17
FC(F)(F)c1ccc(-c2ncn(CCCN3CCOCC3)c2-c2ccncc2)cc1 [SB-217780] | 0
Cl.c1ccc(Cn2cnc3cc(Nc4ncnc5ccccc45)ccc32)cc1 [GW272142] | 0
Cc1ccc(-c2ccc3c(ccc4sc5c(c43)NC[C@@H](C)N=C5N(C)C)n2)cn1 | 0
Cl.NS(=O)(=O)c1cccc(Nc2cc(-c3ccc(F)cc3)n[nH]2)c1 [GW824645] | 0
CCc1ccc(-c2ccc3c(c2)-c2nn(C)cc2S(=O)(=O)N3C)cc1 | 2
O=C(Nc1ccc2c(c1)OCO2)NC1CCN(c2ccnc(NCc3ccc(F)cc3)n2)CC1 [GSK1379859] | 16
Cc1nc(N(C)[C@H]2CN(C(=O)CC#N)CC[C@H]2C)c2cc[nH]c2n1 | 22
CCCC(=O)Nc1n[nH]c2ncc(-c3cccc4ccccc34)cc12 [SB-642057] | 0
COC(=O)c1c(-c2ccccc2)c2cc(C)ccc2c(=O)n1Cc1ccccc1 | 21
Cc1ccc(Oc2ccc(Nc3ncnc4cc[nH]c34)cc2C)cn1 | 16
